Assay outcomes from PubChem.
BoNT-F LC inh: inhibitors of Botulinum neurotoxin F light chain protease; Multiplex microsphere protease cleavage assay, flow cytometry; inhibition, % at 10 µM; 360,000 tested, 0.22% active; AID 588497; in the data active = inhibition above about 35%, passing the limit was not always enough; inconclusive = no clear call, values can overlap the other calls
Bead autofluor: flagged as autofluorescent in microsphere protease counterscreen; compound autofluorescence counterscreen, microsphere flow cytometry; hits give high values; fluorescence intensity (no concentration beside the values); 360,000 tested, 3.1% active; in the data active = fluorescence intensity above about 16000; inconclusive = no clear call, values can overlap the other calls
3CLpro inhibitor: SARS-CoV 3CLpro protease inhibition | P0C6X7 | recombinant SARS-CoV 3CLpro, quenched FRET peptide cleavage | inhibition, % at 6 µM | 290,000 tested, 0.14% active; in the data active = inhibition above about 12%
Anthrax LF inh2: blocks Bacillus anthracis lethal factor protease; 360,000 tested, 0.12% active; inhibition, % at 10 µM; multiplex microsphere protease cleavage assay, LF
Target sequence (P15917 whole entry, looked up): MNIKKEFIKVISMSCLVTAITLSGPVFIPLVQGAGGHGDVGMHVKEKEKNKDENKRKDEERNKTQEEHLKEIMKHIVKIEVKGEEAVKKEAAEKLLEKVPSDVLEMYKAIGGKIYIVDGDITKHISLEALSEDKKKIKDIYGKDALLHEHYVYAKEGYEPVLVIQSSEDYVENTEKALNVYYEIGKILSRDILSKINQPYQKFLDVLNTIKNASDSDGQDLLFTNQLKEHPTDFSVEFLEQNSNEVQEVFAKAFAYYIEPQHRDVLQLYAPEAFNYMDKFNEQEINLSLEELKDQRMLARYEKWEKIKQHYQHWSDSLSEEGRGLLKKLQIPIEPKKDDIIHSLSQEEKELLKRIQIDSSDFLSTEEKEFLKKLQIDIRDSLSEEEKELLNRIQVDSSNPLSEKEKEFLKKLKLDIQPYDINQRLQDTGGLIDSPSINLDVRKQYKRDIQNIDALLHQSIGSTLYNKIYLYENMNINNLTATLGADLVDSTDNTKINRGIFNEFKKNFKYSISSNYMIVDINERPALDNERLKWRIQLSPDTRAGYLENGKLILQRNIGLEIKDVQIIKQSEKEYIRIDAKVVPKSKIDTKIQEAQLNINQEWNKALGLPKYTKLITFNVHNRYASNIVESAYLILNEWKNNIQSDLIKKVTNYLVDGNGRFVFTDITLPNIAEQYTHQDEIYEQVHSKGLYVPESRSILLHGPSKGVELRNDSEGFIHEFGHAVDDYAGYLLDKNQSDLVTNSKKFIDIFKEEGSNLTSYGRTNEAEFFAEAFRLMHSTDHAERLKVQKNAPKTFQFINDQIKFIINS
CCHFV vOTU inh: blocks the CCHF virus ovarian tumor domain protease; CCHFV vOTU protease, Pep-AMC fluorescence; inhibition, % at 11.5 µM; 370,000 tested, 0.55% active; in the data active = inhibition above about 30%
BoNT A protease: blocks Botulinum neurotoxin A light chain protease. inhibition, % at 10 µM. 360,000 tested, 0.17% active. multiplex microsphere protease substrate cleavage, flow cytometry
Large screens that a line does not name were inactive. The list is not random: actives were taken first. Their share in the collection is about 3.9%. Cut-off read from the data, not from the text of the source, unless noted: active = inhibition above about 30%; inconclusive = no clear call, values can overlap the other calls; inactive = below that.

CCCCNS(=O)(=O)/C=C/c1ccc(OC)cc1CNC(=O)OC(C)(C)C	none (no result: BoNT-F LC inh, Bead autofluor, 3CLpro inhibitor, Anthrax LF inh2, BoNT A protease)
COC(=O)[C@]12C[C@H](CC(=O)NCCC(C)C)C(=O)N(Cc3cccc4ccccc34)C1=C[C@H](COCc1ccccc1)O[C@@H]2C	none (no result: BoNT-F LC inh, Bead autofluor, 3CLpro inhibitor, Anthrax LF inh2, BoNT A protease)
COc1ccc(C(CNC(=O)c2cccc(S(=O)(=O)N3CCOCC3)c2)N2CCCC2)cc1 (stereo unspecified)	none (no result: 3CLpro inhibitor)
COCCCN1C(=O)[C@H](CC(=O)NCCC(C)C)[C@]2(C(=O)OC)CCCCC=C12	none (no result: BoNT-F LC inh, Bead autofluor, 3CLpro inhibitor, Anthrax LF inh2, BoNT A protease)
N#CCCN1CCN(C2=NC(=O)C(=C3CCCCC3)S2)CC1	Bead autofluor 22432
COc1ccc(OCC(=O)NNc2c3ccccc3nc3ccccc23)cc1	Bead autofluor 16716
Cc1ccc(-n2c(O)c(/C=C3/C(c4ccccc4)=Nc4ccccc43)c(=O)[nH]c2=O)cc1	none
CC(=O)c1c(C)[nH]c(C(=O)OCC(=O)NCc2ccc3c(c2)OCO3)c1C	none (no result: 3CLpro inhibitor)
O=C(c1ccc(Br)s1)N1CCCC1	none
Cn1c(=O)c(-c2ccccc2N)nc2ccccc21	Bead autofluor 20647
CC(=O)OC1(C(F)(F)F)Oc2ccccc2NC1=O (stereo unspecified)	Bead autofluor 18158, BoNT A protease inconclusive
COc1cccc(C(=O)Nc2ccc(-n3nncc3C(C)(C)C)cc2)c1	none
N#Cc1c(NC(=O)CSc2ncn[nH]2)sc2c1CCCC2	none
COc1cccc(NC(=O)COC(=O)CCCc2c[nH]c3ccccc23)c1	Bead autofluor 22839
CCc1cc(C(=O)NNC(=S)NC(C)c2ccccc2)cs1 (stereo unspecified)	Bead autofluor 16961
CC1(C)CC(=O)c2c(O)cc(O)cc2O1	Bead autofluor 22477
Cc1cc(C)n(-c2ccn(Cc3ccc(Cl)cc3Cl)c(=O)n2)n1	Bead autofluor 23685
COc1ccccc1CN1C[C@@H]2C[C@@H](c3ccc(C)cc3)N3CCC[C@@]23C1=O	none
C=CCCC1(CCC)C(=O)/C(=C(\O)c2ccccc2)C(=O)C(CCC)=C1OC (stereo unspecified)	none (no result: BoNT-F LC inh, Bead autofluor, 3CLpro inhibitor, Anthrax LF inh2, BoNT A protease)
CCCCNC(=O)C[C@H]1C(=O)N(CCCOC)C2=CCCCC[C@]21C(=O)OC	none (no result: BoNT-F LC inh, Bead autofluor, 3CLpro inhibitor, Anthrax LF inh2, BoNT A protease)
Cc1onc(-c2ccccc2Cl)c1C(=O)Nc1ccc(F)c(F)c1	Bead autofluor 22619
O=c1oc2ccccc2nc1/C=C(\O)c1ccccc1	none
Cc1ccccc1NC(=O)/C(=C\c1cccs1)NC(=O)c1ccco1	Bead autofluor 23554
CCCCn1c(N(CCOC(C)=O)C(C)=O)nc2ccccc21	Bead autofluor 19843
COCCN1C(=O)/C(=C/c2ccc(N3CCCC3)cc2C)SC1=S	Bead autofluor 18023, Anthrax LF inh2 58, BoNT A protease 100
CC1CC(C)CN(c2ccc(-n3cnnn3)cc2[N+](=O)[O-])C1 (stereo unspecified)	none
CCOC(=O)c1cnn(-c2cccc(Cl)c2)c1N	Bead autofluor 16767
Cc1cc(Br)cn2c(Cc3ccccc3C(F)(F)F)c(-c3ccc(F)cc3)nc12	none (no result: BoNT-F LC inh, Bead autofluor, 3CLpro inhibitor, Anthrax LF inh2, BoNT A protease)
COc1ccc(Cn2c(C)cc3c(c2=O)C(c2cccs2)C(C#N)=C(N)O3)cc1OC (stereo unspecified)	Bead autofluor 16938
CCCCCC(=O)NC1CCCCN(C)C1=O (stereo unspecified)	none (no result: BoNT-F LC inh, Bead autofluor, 3CLpro inhibitor, Anthrax LF inh2, BoNT A protease)
O=C(NCC1COc2ccccc2O1)c1ccc(NC(=O)c2c(Cl)cccc2Cl)cc1 (stereo unspecified)	none (no result: BoNT-F LC inh, Bead autofluor, 3CLpro inhibitor, Anthrax LF inh2, BoNT A protease)
CN1CCN(C(=O)c2cccc(COc3cc(Cl)ccc3Cl)c2)CC1	Bead autofluor 22814
CCCn1nc(NC(=O)C2CCCO2)c2cc3cc(C)ccc3nc21 (stereo unspecified)	Bead autofluor 21148
CCOc1ccc(C(=O)NC2CCN(S(=O)(=O)c3ccccc3)CC2)cc1	BoNT-F LC inh 38
CCn1c(Cc2ccccc2)nnc1SCC(=O)Nc1ccc(N)cc1	none
CCn1c(=O)cc(OCC(=O)NC2CCCCC2)c2ccccc21	Bead autofluor 16641
COc1cccc(-c2csc(N3CCN(S(=O)(=O)c4ccc(F)cc4)CC3)n2)c1	Bead autofluor 21656
Cc1nnsc1C(=O)Nc1ccccc1	none
COC(=O)c1ccc(C(=O)OC)c(NS(C)(=O)=O)c1	Bead autofluor 23033
